# The list is not random: actives were taken first. Their share in the collection is about 5.4%.
# A3A deaminase = human APOBEC3A DNA deaminase inhibition; P31941; inhibition, % at 20 µM; AID 493011; 330,000 tested, 0.41% active; recombinant A3A, FAM/TAMRA ssDNA deamination fluorescence;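 active = at least 40% inhibition at 20 µM here, with at most 30% in a related deaminase screen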;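 note: plate controls were A3A with DMSO for no effect and wells lacking A3A enzyme for full effect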
# Target sequence (P31941 whole entry, looked up): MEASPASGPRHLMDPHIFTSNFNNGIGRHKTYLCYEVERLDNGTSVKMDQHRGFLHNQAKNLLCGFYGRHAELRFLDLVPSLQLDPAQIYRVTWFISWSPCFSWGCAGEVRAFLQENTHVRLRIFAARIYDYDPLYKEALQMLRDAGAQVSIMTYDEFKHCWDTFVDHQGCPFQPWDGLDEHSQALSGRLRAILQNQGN
# A3G deaminase = blocks human APOBEC3G single-stranded DNA deamination | recombinant A3G, ssDNA deamination FAM/TAMRA fluorescence | inhibition, % at 20 µM | 330,000 tested, 0.28% active;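 active = inhibition of at least 40% at 20 µM, with no more than 30% in the related APOBEC3A deaminase screen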;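 note: plate controls were DMSO wells with A3G for no effect and wells lacking A3G enzyme for full effect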
# Target sequence (Q9HC16 whole entry, looked up): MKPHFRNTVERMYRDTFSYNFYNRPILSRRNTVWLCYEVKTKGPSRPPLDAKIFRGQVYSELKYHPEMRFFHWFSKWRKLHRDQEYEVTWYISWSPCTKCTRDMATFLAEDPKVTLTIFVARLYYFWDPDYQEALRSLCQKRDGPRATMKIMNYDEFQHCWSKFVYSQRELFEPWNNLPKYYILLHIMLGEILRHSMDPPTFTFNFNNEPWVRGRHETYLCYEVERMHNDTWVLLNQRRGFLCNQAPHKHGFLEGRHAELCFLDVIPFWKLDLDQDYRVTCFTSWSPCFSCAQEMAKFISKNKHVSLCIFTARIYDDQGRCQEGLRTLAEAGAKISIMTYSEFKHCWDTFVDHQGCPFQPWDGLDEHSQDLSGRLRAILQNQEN
# aDG glyco up = increases alpha dystroglycan glycosylation. Pro5-aDG cells, alpha-DG glycosylation AlphaScreen (IIH6); 0% Pro5, 100% B10-LARGE cell signal. 360,000 tested, 0.22% active. activation, % at 10 µM;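 active = activation of at least 8% versus controls, or a plate z-score of at least 8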;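 note: Pro5 are CHO cells carrying HIG-tagged alpha-DG that lacks glycosylation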
# ALR H2O2 inh = blocks human ALR sulfhydryl oxidase activity; purified ALR, DTT oxidation, H2O2 HRP-luminol luminescence; inhibition, % (concentration not given with the values); 290,000 tested, 3.8% active;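 active = mean replicate inhibition above about 79%, with every replicate also reaching it, limit read from the data; inconclusive = only one of the two criteria met; inactive = mean below limit and not every replicate reaching it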
# rCAG binder = binds r(CAG) RNA repeats. r(CAG) RNA repeat, TO-PRO-1 dye displacement fluorescence. inhibition, % at 3 µM. 370,000 tested, 1.3% active;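 active = inhibition above the plate cutoff, the mean of all test compounds on that plate plus 3 SD, cut at about 35% in these data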;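 note: 0% = DMSO alone and 100% = 100 µM mitoxantrone as full dye displacement; higher means more dye released from RNA so lower well fluorescence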
# PHOSPHO1 block = blocks human PHOSPHO1 phosphatase activity | Q8TCT1 | recombinant PHOSPHO1, absorbance phosphatase assay | inhibition, % at 13.3 µM | 290,000 tested, 1.1% active | AID 1565; in the data active = inhibition above about 60%
# * hit, by the source's call; ? = inconclusive; . = not tested or not shown.
SMILES,A3A deaminase,A3G deaminase,aDG glyco up,ALR H2O2 inh,rCAG binder,PHOSPHO1 block
Cc1ccc(C)c(S(=O)(=O)Nc2ccc3[nH]c(=O)[nH]c3c2)c1,5,-1,0,-21,3,14
C=CCN=C1NC(CCc2ccccc2)C(C(=O)OC)=C(C)N1Cc1cccc(C(F)(F)F)c1 (configuration not stated),.,.,.,.,9,.
Cc1ccc(NC(=O)CCC(=O)Nc2ccc(C)cc2)cc1,-5,-1,0,-13,-3,45
c1ccc2c(Nc3ccc(N4CCOCC4)cc3)nc(N3CCOCC3)nc2c1,-11,-6,0,92*,-8,3
CCN(Cc1nc2ccccc2n1C)c1ccccc1,-9,-3,0,99*,0,8
O=C(N/N=C/c1ccc(O)c(O)c1)C1CC1,3,-5,0,99*,2,.
CCOC(=O)CCCNC(=O)OCCCN1CCC2(CCC(c3ccccc3)CC2)C1=O (configuration not stated),.,.,.,.,-1,.
COc1ccc(OC)c(-c2csc(NC(=O)CSCc3c(C)noc3C)n2)c1,9,-7,1,98*,-1,.
Cc1ccc(S(=O)(=O)Oc2ccc(/C=C3/C(=N)N4C(=NC3=O)SN=C4S(C)(=O)=O)cc2)cc1,-6,-4,0,98*,32,49
Cc1cc(CNC(=O)c2cccc3c2C(=O)c2ccc(-c4ccc(F)cc4OCc4ccccc4)cc2S3(=O)=O)c(C(F)(F)F)o1,10,2,-1,8,43*,.
Cc1ccc(S(=O)(=O)NCC(=O)NCC2CCCCC2)cc1C,-2,-8,0,97*,-8,18
Nc1ccc(C(=O)Nc2cccc(N)c2)cc1,.,.,0,99*,-1,41
Cn1c(=O)c2c(nc(CN3CCN(c4ccccc4)CC3)n2Cc2ccccc2Cl)n(C)c1=O,.,.,0,.,-2,30
CC(=O)N1CCN(c2ccc(NCc3ccc(C)cc3)cc2)CC1,-2,0,0,99*,-1,-18
O=S(=O)(c1cccc2cccnc12)N1CCC(c2cn3ccccc3n2)CC1,.,.,.,.,5,.
COC(=O)c1sc(NC(=O)c2c(-c3ccccc3)noc2C)nc1C,-2,-7,0,3,-3,66*
CCN1C=C(Cc2ccc(F)cc2)C2=C(C1)C(c1ccc(F)cc1)C(C#N)=C(N)O2 (configuration not stated),-3,-5,0,99*,-4,16
Cc1[nH]c2ccccc2c1C(=O)CN1CCCC1,-2,-4,0,-15,7,11
C[C@@H]1COc2cc(Br)ccc2S(=O)(=O)N1Cc1cn(CCC2OCCCO2)nn1,.,.,.,.,3,.
CCCCCCC(=O)NC1CCCCN(Cc2ccc(Cl)cc2)C1=O (configuration not stated),.,.,.,.,0,.
C=CCn1c(N)c(C(=O)NCC2CCCO2)sc1=S (configuration not stated),2,2,0,99*,1,25
Cc1ccc(C)c(NC(=O)Cn2nnc(-c3ccncc3)n2)c1,.,.,.,.,2,.
O=c1c2ccccc2nc(N/N=C/c2ccc(O)cc2)n1O,-6,-5,0,66,2,88*
C/C(=N\Nc1ccccn1)c1cccs1,1,-10,0,99*,-1,4
O=S1(=O)N[C@H](Cc2ccccc2)COc2cccc(N3CCCCC3)c21,.,.,.,.,-1,.
SMILES,A3A deaminase,A3G deaminase,aDG glyco up,ALR H2O2 inh,rCAG binder,PHOSPHO1 block
O=C1C=CC(=O)N1c1cccc(-c2ccccc2)c1,-5,22,0,.,1,78*
COc1cccc(/C=N/n2c(COc3ccccc3)n[nH]c2=S)c1,0,8,0,-3,23,28
CCCNC(=O)C1(C)CCN(Cc2cc(C(F)(F)F)ccc2Cl)C1 (configuration not stated),.,.,0,.,-3,.
N#CC1=C(SCC(=O)NC23CC4CC(CC(C4)C2)C3)NC(=O)C(C#N)C12CCCCC2 (configuration not stated),-1,-4,0,13,15,-1
CCCCCNC(=O)C(c1cccc2ccccc12)n1c(=O)c(-c2ccco2)nc2ccccc21 (configuration not stated),.,.,0,.,30,.
O=C1NC(=NCc2ccccc2)S/C1=C/c1ccc(O)cc1,1,-6,0,94*,6,7
CCN(CC)c1ccc(-c2nn3c(-c4ccc(C(C)(C)C)cc4)nnc3s2)cc1,.,.,.,.,4,.
CCS(=O)(=O)C1=NN2C(=N)/C(=C\c3ccc(OS(=O)(=O)c4ccccc4)c(OC)c3)C(=O)N=C2S1,-6,-3,.,?,.,54
Cc1ccc(C=Nc2ccccc2C(N)=O)o1,1,-2,0,-8,4,5
O=C(NCCc1ccccc1)OCc1cn(Cc2cc(F)ccc2F)nn1,.,.,.,.,-1,.
Oc1ccc(C2=NN(c3ccccc3)C(c3ccc(F)cc3)C2)cc1 (configuration not stated),3,-4,0,97*,15,42
COc1cc(NC(=O)CSc2nc3[nH]c(=O)cc(O)c3s2)cc(OC)c1OC,-1,-5,0,99*,18,.
Cc1ccc(SCC2(O)CCN(C(=O)c3ccc(Cl)cc3)CC2)cc1,8,12,0,2,-6,62*
CCCCNC(=O)C1CCCN1C(=O)Nc1cc(C)cc(C)c1 (configuration not stated),.,.,.,.,4,.
COc1ccc(N=C(N)NC(=O)OCc2ccccc2)cc1,.,.,.,.,3,.
COc1ccc(-c2nc(CSCC(=O)NC3CC3)c(C)o2)cc1OC,0,-3,0,99*,0,24
COc1ccc(C2CC(=O)C(c3ccc([N+](=O)[O-])cc3)=CN2Cc2ccccc2)cc1 (configuration not stated),.,.,.,.,8,.
Nc1ccccc1OCCOCCOCCOc1ccccc1N,-4,-6,0,97*,1,-16
COc1ccc(N2CCN(c3ncccn3)CC2)cc1,-6,-3,0,99*,-1,-4
O=S1(=O)CC=C(CSC(=S)NC2CCS(=O)(=O)C2)C1 (configuration not stated),1,0,0,99*,-1,28
CC(=O)c1ccc(N2CCN(C(=O)Cc3cccs3)CC2)cc1,-7,-4,0,-1,0,-35
CCc1ccc(Nc2nnc(SCC(=O)Nc3sccc3C(N)=O)s2)cc1,-1,-8,0,3,18,15
O=C1C[C@H](c2ccc(O)cc2)Oc2cc(O[C@@H]3O[C@H](CO)[C@@H](O)[C@H](O)[C@H]3O)cc(O[C@@H]3O[C@H](CO)[C@@H](O)[C@H](O)[C@H]3O)c21,0,-7,0,49,8,.
CCN(CC)c1ccc(/C=N/N2C(C)CCCC2C)c(O)c1 (configuration not stated),0,-6,0,98*,-7,31
CC1(Cc2ccccc2Cl)C(=O)Nc2ccc(OC(F)(F)F)cc21 (configuration not stated),.,.,0,.,-3,.
CCc1n[nH]c(=S)n1/N=C/c1cc(Br)c(OC)cc1OC,0,9,0,0,12,60*

# High-throughput results deposited in PubChem BioAssay by several laboratories.
